Compounds with a hit are over-represented: about 12% of the library has one in this group of screens.
PostGolgi ctrl = growth inhibition of yeast control strain, primary screen, counter-screen for post-Golgi transport modulator project. 98,000 compounds, 5% hits. AID 738, 2007. efflux-deficient yeast background strain, growth absorbance A615, 16 h. inhibition, % at 10 µM
PLAP activator = PLAP enzyme activators, biochemical, luminescence, HTS; Alkaline phosphatase, placental type (Homo sapiens), P05187; purified PLAP enzyme, luminescent substrate read-out; hits give high values; activation fold at 20 µM; 96,000 compounds, 1.2% hits; AID 696, 2007; in the data active = activation fold above about 2
PostGolgi yeast = phenotypic screen on post-Golgi transport, primary screen; post-Golgi transport phenotypic cell assay; inhibition, % at 10 µM; 98,000 compounds, 0.9% hits;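 note: yeast cells grown in 1536-well plates; yeast grown about 18 h at 30C before absorbance read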
hDAT+cocaine = changed hDAT dopamine uptake under cocaine IC80, either direction, primary screen, cocaine antagonist project, cell-based, LLC-PK1 hDAT, [14C]-dopamine uptake, MLSMR | Sodium-dependent dopamine transporter (Homo sapiens), Q01959 | LLC-PK1 hDAT cells, [14C]-dopamine uptake with cocaine IC80; actives deviate in either direction | B-score at 10 µM | 110,000 compounds, 1.3% hits;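 active = Z score or B-score, a plate-position-corrected score, falls beyond the plate's 99.7% confidence bounds, in either direction; inactive = both scores lie inside the 99.7% bounds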;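 note: scored against the spread of the other compound wells on the same plate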
Cav32 inh = Cav3.2 calcium influx blockers – cell-based, Fluo-4 calcium fluorescence, FDSS, MLSMR library, primary screen | Voltage-dependent T-type calcium channel subunit alpha-1H (Homo sapiens), O95180 | Cav3.2-expressing cells; hits give low values | B-score at 10 µM | 100,000 compounds, 4% hits | AID 449739, 2010;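 active = single-dose well whose peak fluorescence ratio is a statistical outlier from its plate by either plate-standardised score or position-corrected B-score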
D1 mod = D1 CRE-luciferase signal change, two-sided – cell-based, HEK293 D1, dopamine EC30, D1 allosteric modulator project, primary screen | dopamine EC30 potentiation; actives deviate in either direction | 58,000 compounds, 5.9% hits | B-score at 10 µM | AID 641, 2007 | D(1A) dopamine receptor (Homo sapiens), P21728;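 active = luminescence count or its row- and column-corrected plate score outside the 99.7% band of the plate's sample wells, on either side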
Target sequence (P21728 whole entry, looked up): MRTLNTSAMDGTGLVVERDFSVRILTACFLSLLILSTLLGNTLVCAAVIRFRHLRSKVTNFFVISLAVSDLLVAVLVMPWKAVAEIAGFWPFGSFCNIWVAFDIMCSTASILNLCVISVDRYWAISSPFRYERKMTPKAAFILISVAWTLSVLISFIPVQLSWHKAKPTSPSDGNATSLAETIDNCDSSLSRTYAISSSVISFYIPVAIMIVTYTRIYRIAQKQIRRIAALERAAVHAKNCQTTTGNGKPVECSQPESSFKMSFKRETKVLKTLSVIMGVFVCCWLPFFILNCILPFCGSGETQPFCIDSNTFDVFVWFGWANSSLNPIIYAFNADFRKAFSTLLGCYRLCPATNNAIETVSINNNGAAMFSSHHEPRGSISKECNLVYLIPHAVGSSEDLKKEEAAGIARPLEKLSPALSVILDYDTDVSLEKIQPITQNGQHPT
The depositor's hits bear a star. Cut-off read from the data, not from the text of the source, unless noted: active = inhibition above about 30%; inactive = the rest.

`Cc1ccc(NC(=O)c2cc([N+](=O)[O-])ccc2NCc2cccnc2)cc1Cl` gave PostGolgi ctrl 31*, PLAP activator 0.9, PostGolgi yeast 22, hDAT+cocaine -0.62 and Cav32 inh -1.6.
`CC(=O)Nc1c(C(=O)NCc2ccccc2)nnn1Cc1ccccc1` gave PostGolgi ctrl 2, PLAP activator 1, PostGolgi yeast 6, hDAT+cocaine -0.38 and Cav32 inh -0.6.
For CCOc1ccc2c(c1)n(CO)c(=S)n2CO the results were PostGolgi ctrl 20, PLAP activator 2.3*, PostGolgi yeast -6, hDAT+cocaine 0.56, Cav32 inh 0.44 and D1 mod 0.13.
`COc1ccc(CCN2C(=O)C3C4CC(C5C(C(=O)N/N=C\c6ccc(Cl)cc6)=NOC45)C3C2=O)cc1OC` (stereo not drawn) gave PostGolgi ctrl 4, PLAP activator 1.8, PostGolgi yeast -6, hDAT+cocaine 0.34 and Cav32 inh -1.4.
For Cc1cccc(-c2noc(-c3ccccc3C(=O)NCC3CCCO3)n2)c1 (stereo not drawn) the results were PostGolgi ctrl 31*, PLAP activator 1.1, PostGolgi yeast -3, hDAT+cocaine 0.22, Cav32 inh -0.43 and D1 mod 0.48.
`CC1=NN(C(=O)c2ccc(Cn3nc(C)c([N+](=O)[O-])c3C)cc2)C(O)(C(F)(F)F)C1` (stereo not drawn) gave PostGolgi ctrl -6, PLAP activator 1.9, PostGolgi yeast -5, hDAT+cocaine 0.23 and Cav32 inh 0.27.
Screening COc1ccc(Cl)cc1C(=O)Nc1ccccc1N1CCN(C)CC1 returned PostGolgi ctrl 15, PLAP activator 1.5, PostGolgi yeast 19, hDAT+cocaine 3.5*, Cav32 inh 1.6 and D1 mod -3.2.
`Cc1cc(C)cc(N(CC(=O)N2CCN(c3ccccc3)CC2)S(=O)(=O)c2c(C)noc2C)c1` gave PostGolgi ctrl 10, PLAP activator 1.7, PostGolgi yeast 3, hDAT+cocaine 0.41, Cav32 inh -2.1 and D1 mod -1.4.
For CS(=O)(=O)Nc1ccc(C(=O)NCc2ccco2)cc1 the results were PostGolgi ctrl 15, PLAP activator 1.1, PostGolgi yeast -7, hDAT+cocaine -0.008, Cav32 inh 0.55 and D1 mod -0.33.
Cn1c2ccccc2c2cc(C(=O)NNS(=O)(=O)c3ccc(F)cc3)sc21 was read as PostGolgi ctrl 55*, PLAP activator 1.3, PostGolgi yeast 15, hDAT+cocaine 0.98 and Cav32 inh -2.8.
For Cc1onc(-c2ccccc2)c1C(=O)Nc1sc2c(c1C#N)CCC2 the results were PostGolgi ctrl 44*, PLAP activator 1, PostGolgi yeast 3, hDAT+cocaine -0.31, Cav32 inh -1.9 and D1 mod 0.29.
For O=C(Nc1cccc(NC(=O)c2ccc(-c3ccc(Br)cc3)o2)c1)c1ccccc1 the results were PostGolgi ctrl 5, PLAP activator 0.8, PostGolgi yeast -3, hDAT+cocaine -1.2 and Cav32 inh -6.1*.
Screening O=C(NC1CCCCC1)C(c1cccs1)N(C(=O)c1ccco1)c1ccc2c(c1)OCCO2 (stereo not drawn) returned hDAT+cocaine 0.95 and Cav32 inh -1.6.
`S=C(Nc1cccc(Cl)c1)NC1CCCCC1` gave PostGolgi ctrl 0, PLAP activator 0.8, PostGolgi yeast -9, hDAT+cocaine 1.3 and Cav32 inh -4.1*.
For Cc1ccc(Nc2nc(CSc3nnnn3C)cs2)cc1 the results were PostGolgi ctrl 12, PLAP activator 1.1, PostGolgi yeast 4, hDAT+cocaine 1.7, Cav32 inh 0.11 and D1 mod -1.1.
For CCN1C(=S)SC(=O)C1=C1C=C(C)N(Cc2ccco2)C(C)=C1 the results were PostGolgi ctrl 38*, PLAP activator 1, PostGolgi yeast -9, hDAT+cocaine -0.13 and D1 mod -1.6.
CCCCc1cn([C@@H](CCCCNC(=O)OC(C)(C)C)C(=O)N2CCN(C(=O)OC(C)(C)C)CC2)nn1 was read as hDAT+cocaine 0.21 and Cav32 inh -1.4.
